Assay outcomes: PubChem, National Center for Advancing Translational Sciences (NCATS)
This is a sample that favours compounds with a hit; in the whole collection about 7.5% have one here.
SMN2 splice up – enhancers of SMN2 splice variant expression | Potency, µM (doses to about 46.1 µM), hits mostly activators | actives 2.8% (n = 210,000) | AID 1458 | HEK293 SMN2-luciferase splicing reporter, luminescence, 30-36 h; further: nearly all actives have a fitted effect of over 55% in size
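qHTS luciferase splicing reporter: luminescence rises when SMN2 exon 7 is included in transfected HEK293 cells. Compound exposure lasted 30-36 h at 37C, with 4.5 mM final sodium butyrate as control, followed by a ONE-Glo read.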
NPC1 promoter act – NPC1 promoter activation | Huh7 NPC1 promoter luciferase reporter, 24 h | Potency, µM (top dose mostly 9.22 µM), actives largely listed as activators | actives 2.4% (n = 320,000); further: nearly all actives have a fitted effect of over 60% in size
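Stably transfected Huh7 (NPC1 promoter→luciferase), 1500 cells/well in Opti-MEM + 10% FBS, 2 h settle, then compound 24 h at 37 °C. Luminescence after 10 min with Amplite reagent.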
KinaseGlo FLuc – blocks Kinase-Glo luciferase, a counter-screen artifact | Potency, µM (highest dose often 38.3 µM), hits mostly inhibitors | actives 0.28% (n = 200,000) | AID 1379 | Q27757 | Kinase-Glo luciferase, ATP luminescence, 8 min; further: nearly all actives have a fitted effect of over 60% in size
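Kinase-Glo luciferase light output from ATP and luciferin was measured with 10 uM ATP, within the enzyme's linear range. Buffer: 50 mM imidazole pH 7.2, 50 mM KCl, 7 mM MgCl2, 0.01% Tween 20, 0.05% BSA; luminescence read after 8 min at ambient temperature.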
FLuc counter – inhibits or activates purified firefly luciferase, miR-21 counter-screen; Potency, µM (series often up to 57.5 µM), most hits filed as inhibitors; purified FLuc, Km substrates, luminescence inhibition; P08659; AID 588342; actives 6.9% (n = 360,000); further: nearly all actives have a fitted effect of over 55% in size
Target sequence (P08659 whole entry, looked up): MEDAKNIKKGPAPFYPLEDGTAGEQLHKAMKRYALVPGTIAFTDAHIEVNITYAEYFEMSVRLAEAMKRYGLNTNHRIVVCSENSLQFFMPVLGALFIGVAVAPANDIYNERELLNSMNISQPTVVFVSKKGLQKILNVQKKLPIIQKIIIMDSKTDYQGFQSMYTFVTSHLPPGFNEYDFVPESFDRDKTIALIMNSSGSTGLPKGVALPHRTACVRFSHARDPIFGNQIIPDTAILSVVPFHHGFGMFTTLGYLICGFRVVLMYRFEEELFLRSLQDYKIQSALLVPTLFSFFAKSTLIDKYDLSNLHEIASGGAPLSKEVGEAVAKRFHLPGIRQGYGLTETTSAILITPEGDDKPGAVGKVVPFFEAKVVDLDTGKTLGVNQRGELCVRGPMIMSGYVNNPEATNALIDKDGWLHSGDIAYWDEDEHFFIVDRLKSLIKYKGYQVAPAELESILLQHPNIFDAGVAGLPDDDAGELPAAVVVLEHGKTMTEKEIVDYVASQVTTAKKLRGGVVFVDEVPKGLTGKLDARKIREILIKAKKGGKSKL
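Purified P. pyralis luciferase (10nM final) with 10uM D-luciferin and 10uM ATP (Km levels) in 50mM Tris acetate pH 7.5, 10mM Mg acetate, 0.01% Tween-20, 0.05% BSA; qHTS 6-point titration, ~60 µM downward; luminescence read.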
ELG1 genotoxic – genotoxicity induction in ELG1-luciferase HEK293T cells; HEK293T ELG1-luciferase reporter, luminescence, 16 h; Potency, µM (series often up to 46 µM), most hits filed as activators; actives 1.3% (n = 330,000); further: nearly all actives have a fitted effect of over 60% in size
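HEK293T cells expressing luciferase-tagged ELG1 were treated with compound or DMSO for 16 hr at 37°C. Luciferase activity was then read after 30 min with ONE-Glo at room temperature; rising signal flags genetic stress.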
Rab9 promoter act – Rab9 promoter activation. Huh7 Rab9 promoter-luciferase reporter, luminescence, 24 h. Potency, µM (highest dose often 9.22 µM), most hits filed as activators. actives 2.8% (n = 320,000). AID 485297; further: nearly all actives have a fitted effect of over 60% in size
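Cell-based reporter: Huh7 stable for Rab9 promoter-driven luciferase, plated in reduced-serum medium with 10% FBS at 1500 cells/well, compound-treated 24 h at 37 °C, luminescence read after 10 min reagent.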
Each line names hits and unclear results; the compound was inactive in the other large screens. The call rests on the fitted dose curve; in most records, active means well fitted curve in the direction sought with a large enough effect; inconclusive means small, poorly fitted or top-dose-only effect, or another doubt; inactive means no such curve, though single readings can be large; an effect the other way counts as inactive or inconclusive.

O=C(Nc1ccc(F)cc1F)c1noc2c1CCc1ccccc1-2	SMN2 splice up 11µM, FLuc counter inconclusive (no result: NPC1 promoter act, KinaseGlo FLuc, ELG1 genotoxic, Rab9 promoter act)
Cc1cc(N2CCOCC2)nc2ccc(NC(=O)CCC(=O)N3CCN(c4ccccc4)CC3)cc12	NPC1 promoter act inconclusive, FLuc counter 12µM (no result: SMN2 splice up, KinaseGlo FLuc)
O=C(CSC(=S)N1CCSCC1)c1ccccc1	SMN2 splice up 13µM, NPC1 promoter act 1.3µM, FLuc counter 4.3µM, ELG1 genotoxic inconclusive, Rab9 promoter act 1.3µM
CSc1ccccc1C(=O)Nc1ncc(C)s1	FLuc counter inconclusive
Cc1cc(/C=N/NC(=O)C(O)(c2ccccc2)c2ccccc2)c(C)n1-c1cccc(C(=O)O)c1	none (no result: SMN2 splice up, KinaseGlo FLuc)
Cc1ccc(S(=O)(=O)N(C)c2ccccc2C(=O)Nc2ccc3c(c2)OCCO3)cc1	none (no result: SMN2 splice up, KinaseGlo FLuc)
O=C(O)c1cccc(Cn2c(Cl)c(/C=N/NC(=O)c3ccccc3Cl)sc2=O)c1	none
CCc1ccc(NC(=O)CSc2ncc(S(=O)(=O)c3cc(C)ccc3C)c(=O)[nH]2)cc1	FLuc counter 9.53µM (no result: NPC1 promoter act, KinaseGlo FLuc, ELG1 genotoxic, Rab9 promoter act)
CCOC(=O)c1ccc(-c2ccc(/C=N/NC(=O)Cc3nnc(N)s3)o2)cc1	NPC1 promoter act 2.5µM, FLuc counter inconclusive, Rab9 promoter act 3.2µM (no result: SMN2 splice up, KinaseGlo FLuc)
CCn1c(SCC(=O)c2ccc3c(c2)OCCO3)nnc1C(C)C	NPC1 promoter act inconclusive, FLuc counter inconclusive, Rab9 promoter act inconclusive
Cc1nc(=O)c(-c2ccccc2)c(C)n1-c1cccc(/C=C/C(=O)O)c1	none (no result: SMN2 splice up, KinaseGlo FLuc)
Cc1cc(C)nc(Nc2n[nH]c(-c3ccc(C(C)(C)C)cc3)n2)n1	FLuc counter 1.69µM
COc1ccccc1NC(=O)/C=C\c1ccco1	NPC1 promoter act inconclusive, FLuc counter 23.9µM, Rab9 promoter act inconclusive (no result: SMN2 splice up, KinaseGlo FLuc)
CC(c1ccccn1)N(C)C(=O)c1ccc2nc(Cc3ccccc3F)oc2c1 (configuration not stated)	NPC1 promoter act inconclusive, FLuc counter 6.7µM, ELG1 genotoxic 13µM, Rab9 promoter act 2.8µM (no result: SMN2 splice up, KinaseGlo FLuc)
C=CC[C@H](CC(=O)N(CCO)Cc1ccccc1)C(=O)N[C@H](C)COC(=O)[C@@H](CC=C)CC(=O)OC(C)(C)C	none (no result: SMN2 splice up, NPC1 promoter act, KinaseGlo FLuc, FLuc counter, Rab9 promoter act)
O=C(CN1CCOCC1)NN1CC(=O)N(c2ccc(Cl)cc2)CC1=O	none (no result: SMN2 splice up, KinaseGlo FLuc)
Cc1ccc(C(=O)COC(=O)CNC(=O)c2cccs2)cc1	none (no result: NPC1 promoter act, ELG1 genotoxic, Rab9 promoter act)
CN(C)C(=O)c1nc2ccccc2s1	FLuc counter inconclusive
CCOc1ccc(C(=O)Nc2nc(C)c(C(=O)OC)s2)cc1	NPC1 promoter act inconclusive, FLuc counter 0.757µM, ELG1 genotoxic 20.6µM, Rab9 promoter act inconclusive (no result: SMN2 splice up, KinaseGlo FLuc)
Cc1ccc(C(=O)NNC(=O)COc2ccc(Cl)cc2C)o1	FLuc counter 11µM (no result: SMN2 splice up, KinaseGlo FLuc)
CC1(C)CC(=O)c2c(O)cc(OCC(=O)N3CCN(c4ccccc4)CC3)cc2O1	FLuc counter 15.1µM (no result: SMN2 splice up, KinaseGlo FLuc)
COc1ccc2nc3oc(C(=O)N4CCC(C(N)=O)CC4)cc3cc2c1	none
COc1ccc(/C(N)=N/OC(=O)c2cccs2)cc1OC	none (no result: SMN2 splice up)
O=C(NC1CCCC1)c1cc(-c2ccc(Cl)cc2)on1	NPC1 promoter act 1.41µM, FLuc counter 2.69µM, ELG1 genotoxic 4.61µM, Rab9 promoter act 1.78µM (no result: SMN2 splice up, KinaseGlo FLuc)
Cc1[nH]n(-c2ccccc2)c(=O)c1/C=N/NC(=O)COc1ccccc1[N+](=O)[O-]	FLuc counter 21.3µM
Cn1ccsc1=NC(=O)c1ccc(Cl)c([N+](=O)[O-])c1	FLuc counter inconclusive (no result: SMN2 splice up, KinaseGlo FLuc)
CCc1ccc(C(=O)c2oc3nc(C)cc(C)c3c2N)cc1	FLuc counter 15.1µM
Cc1ccc(Cl)cc1NC(c1ccc(F)cc1)c1nnc(-c2ccccc2)o1 (configuration not stated)	none (no result: SMN2 splice up, NPC1 promoter act, KinaseGlo FLuc, ELG1 genotoxic, Rab9 promoter act)
CC1=CC(=O)C2=C(C)CCC3C(C)C(=O)OC3C12 (configuration not stated)	none (no result: SMN2 splice up, NPC1 promoter act, FLuc counter, ELG1 genotoxic, Rab9 promoter act)
CCOC(=O)c1cccc(NC(=O)c2ccccc2C)c1	Rab9 promoter act inconclusive
CCOC(=O)c1cnc(Nc2ccc(OCC)cc2)nc1C	NPC1 promoter act inconclusive, FLuc counter inconclusive, ELG1 genotoxic inconclusive
